The nature of experiment [1]: ATG_CRE_CIS: Attagene CIS-FACTORIAL HepG2 Assay for human cAMP Responsive Element (CRE) binding protein 3 (AID 2282926). To be noted: HepG2 CRE cis-reporter, Attagene multiplexed mRNA; actives raise or lower the signal. In a few lines: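 Liver-derived HepG2, transfected with a CRE-containing reporter panel, exposed 24 h; transcript levels sized and quantified by capillary electrophoresis of labelled amplicons; signal changes either way referenced to vehicle.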

A short description of experiment [2]: ATG_CMV_CIS: Attagene CIS-FACTORIAL HepG2 Assay for human CMV (Internal Marker) (AID 2282928).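 Note: endpoint acts as a background internal control marker rather than a target.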 The conditions noted are these: HepG2 CMV promoter reporter, transcription factor profiling; actives raise or lower the signal. In outline:
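Reporter transcripts from transfected HepG2 cells are isolated after 24 h of chemical dosing, reverse-transcribed and amplified. Fragments labeled with 6-FAM are cut with HpaI and quantified by capillary electrophoresis; DMSO defines baseline.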

Experiment [3] in a line: ATG_DR4_LXR_CIS: Attagene CIS-FACTORIAL HepG2 Assay for human Liver X Receptor (LXR), DR4 submotif (AID 2282929). The conditions noted are these: HepG2 Attagene DR4 cis-reporter, mRNA transcription; actives raise or lower the signal. In outline: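 DR4 cis-reporter in HepG2, 24 h exposure. Detection: RT-PCR, 6-FAM labelling, CE fragment analysis. Endpoint fitted bidirectionally, DMSO = baseline.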

Experiment [4] has as its target Aryl hydrocarbon receptor (Homo sapiens) (UniProt P35869). Description: ATG_Ahr_CIS: Attagene CIS-FACTORIAL HepG2 Assay for human Aryl Hydrocarbon Receptor (Ahr) (AID 2282930). The conditions noted are these: HepG2 AhR cis-factorial reporter transcription; actives raise or lower the signal. In outline: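 Endogenous factor activity is tracked through cis-promoter reporter units transfected into HepG2 cells. Transcript levels at 24 h are read by fluorescent RT-PCR and capillary electrophoresis, with activity in either direction scored relative to DMSO.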

Experiment [5] in a line: ATG_AP_1_CIS: Attagene CIS-FACTORIAL HepG2 Assay for human Activator Protein 1 (AP-1) (AID 2282931). To be noted: HepG2 Attagene cis-factorial AP-1 reporter mRNA; actives raise or lower the signal. In a few lines:
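Cis-regulated reporter units transiently expressed in HepG2 report endogenous transcription-factor activity. Signal: reporter mRNA at 24 h, via RT-PCR and fluorescent capillary electrophoresis. Endpoint derived by bidirectional fitting, DMSO as negative control.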

Experiment [6] in a line: ATG_AP_2_CIS: Attagene CIS-FACTORIAL HepG2 Assay for human Activator Protein 2 (AP-2) (AID 2282932). The conditions noted are these: HepG2 AP-2 cis-reporter, Attagene transcription factor profiling; actives raise or lower the signal. In a few lines: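 Liver-derived HepG2 line, cis-reporter system measuring endogenous factors; 24 h dosing; reporter mRNA detected by fluorescent RT-PCR and capillary electrophoresis.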

A short description of experiment [7]: ATG_BRE_CIS: Attagene CIS-FACTORIAL HepG2 Assay for human Bone Morphogenetic Protein (BMP) Response Element (BRE) (AID 2282933). To be noted: HepG2 BMP response element reporter, Attagene transcription factor profiling; actives raise or lower the signal. In a few lines:
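HepG2 cells transiently transfected with multiplexed cis-element reporter units were dosed with chemical for 24 h. Reporter mRNA was measured by RT-PCR with fluorescent labelling, HpaI digestion and capillary electrophoresis; bidirectional fitting relative to DMSO.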

The target in experiment [8] is Retinoic acid receptor alpha (Homo sapiens) (UniProt P10276). In words: ATG_DR5_RAR_CIS: Attagene CIS-FACTORIAL HepG2 Assay for human Retinoic Acid Receptor Alpha (RARE), DR5 submotif (AID 2282934). The conditions noted are these: HepG2 Attagene cis-factorial RARE DR5 reporter, mRNA; actives raise or lower the signal. In outline: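 After 24 h of chemical exposure, transiently transfected HepG2 cells were lysed for total RNA; the DR5-regulated reporter transcript was quantified via RT-PCR and capillary electrophoresis, with activity fitted bidirectionally against DMSO.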

In experiment [9] the target is Transcription factor E2F1 (Homo sapiens) (UniProt Q01094). Description: ATG_E2F_CIS: Attagene CIS-FACTORIAL HepG2 Assay for human E2F Transcription Factor 1 (AID 2282935). To be noted: HepG2 Attagene cis-reporter, E2F reporter RNA transcripts; actives raise or lower the signal. In a few lines:
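Liver-derived HepG2 cells expressing transfected promoter-driven reporter units received test chemical for 24 hours. Signal gains or losses were fitted bidirectionally against DMSO.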

The nature of experiment [10]: ATG_E_Box_CIS: Attagene CIS-FACTORIAL HepG2 Assay for human Enhancer Box (E-box) (AID 2282936). To be noted: HepG2 E-box cis-reporter transcription, actives raise or lower the signal. In outline:
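In this cell-based setup, HepG2 cells bearing transfected promoter-driven reporter units were exposed to chemicals for 24 h; reporter transcripts were amplified, 6-FAM-labelled, cut with HpaI and sized by capillary electrophoresis.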

Experiment [11] is described as follows: ATG_M_61_CIS: Attagene CIS-FACTORIAL HepG2 Assay for M61 Transcription Factor (Internal Marker) (AID 2282937). The conditions noted are these: HepG2 Attagene CIS-FACTORIAL M61 internal marker reporter; actives raise or lower the signal. In a few lines: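 Background-control endpoint: HepG2 cells with cis-regulated reporter constructs, 24 h exposure, reporter mRNA detected via fluorescent primer extension and capillary electrophoresis; values from bidirectional fitting with DMSO baseline.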

Experiment [12] in a line: ATG_EGR_CIS: Attagene CIS-FACTORIAL HepG2 Assay for human Early Growth Response 1 (EGR1) (AID 2282938). The conditions noted are these: HepG2 Attagene CIS-FACTORIAL EGR reporter mRNA; actives raise or lower the signal. In outline:
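Endpoint derived by bidirectional fitting versus DMSO vehicle. Method: cis-promoter reporter units transfected into HepG2, 24 h dosing, RNA isolation, RT-PCR with 6-FAM primer extension and HpaI digestion, then capillary electrophoresis fluorescence detection.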

Experiment [13] can be described thus: ATG_M_19_CIS: Attagene CIS-FACTORIAL HepG2 Assay for M19 Transcription Factor (Internal Marker) (AID 2282939). To be noted: HepG2 Attagene CIS-FACTORIAL M19 internal marker reporter; actives raise or lower the signal. In outline:
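HepG2 cells transiently transfected with cis-regulated multiple reporter transcription units were dosed for 24 h; reporter mRNA was quantified by RT-PCR, 6-FAM primer-extension labelling, HpaI digestion and capillary electrophoresis, with bidirectional fitting against DMSO baseline.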

Experiment [14] can be described thus: ATG_Ets_CIS: Attagene CIS-FACTORIAL HepG2 Assay for human Erythroblast Transformation Specific (ETS) (AID 2282941). The conditions noted are these: HepG2 ETS cis-reporter transcription, actives raise or lower the signal. In outline:
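Bidirectional fit versus DMSO of reporter mRNA signal, detected by RT-PCR and capillary electrophoresis in HepG2 cells transiently transfected with cis-element reporters and dosed 24 h.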

In experiment [15] the target is Hepatocyte nuclear factor 3-beta (Homo sapiens) (UniProt Q9Y261). Description: ATG_FoxA2_CIS: Attagene CIS-FACTORIAL HepG2 Assay for human Forkhead box A2 (FOXA2) (AID 2282942). To be noted: HepG2 cis-reporter transcription factor activity, 24 h; actives raise or lower the signal. In outline: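 Measured: reporter mRNA induction or loss in HepG2 transiently carrying multiple cis-regulated reporter units, 24 h after dosing. Quantified by RT-PCR plus capillary electrophoresis, normalised to DMSO.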

The nature of experiment [16]: ATG_FoxO_CIS: Attagene CIS-FACTORIAL HepG2 Assay for human Forkhead box O (FoxO) (AID 2282943). To be noted: HepG2 Attagene cis-reporter, FoxO element, mRNA; actives raise or lower the signal. In outline: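 Transfected HepG2 reporter cells exposed to test chemical for 24 h; reporter RNA measured by reverse transcription, PCR and fluorescent capillary electrophoresis; curves fitted for increases and decreases against DMSO.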

Experiment [17] can be described thus: ATG_GATA_CIS: Attagene CIS-FACTORIAL HepG2 Assay for human GATA Binding Protein (AID 2282944). To be noted: HepG2 GATA cis-element reporter, Attagene multiplex mRNA; actives raise or lower the signal. In a few lines: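 HepG2 cells transiently transfected with multiplexed cis-element reporter units reflecting endogenous transcription factor activity; reporter mRNA measured after 24 h dosing by RT-PCR, 6-FAM labeling, HpaI digestion and capillary electrophoresis. Bidirectional fitting versus DMSO baseline.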

The nature of experiment [18]: ATG_GLI_CIS: Attagene CIS-FACTORIAL HepG2 Assay for human Zinc Finger Protein GLI1 (AID 2282945). The conditions noted are these: HepG2, Attagene cis-factorial reporter mRNA, GLI element; actives raise or lower the signal. In a few lines:
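Transiently transfected HepG2 cells report endogenous transcription factor activity via cis-element-driven reporter units. After 24 h compound exposure, reporter mRNA was measured by RT-PCR with capillary electrophoresis; bidirectional fitting against DMSO baseline.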

Experiment [19] in a line: ATG_ERE_CIS: Attagene CIS-FACTORIAL HepG2 Assay for Estrogen Response Element (ERE) (AID 2282940). To be noted: HepG2 ERE cis-reporter, Attagene RNA transcript; actives raise or lower the signal. In outline: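 HepG2 cells transiently transfected with cis-promoter-driven multiplexed reporter transcription units report endogenous TF activity. After 24 h compound exposure, reporter mRNA is quantified by RT-PCR with capillary electrophoresis fluorescence; bidirectional fitting versus DMSO baseline.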

Calls of active or inactive are those of the source. Rule for the calls: active = hit-call score of the fitted dose curve at least 0.9, where 1 is the maximum; inactive = score below 0.9.

For seven compounds, outcome and AC50 results are on record in PubChem BioAssay (EPA / NIEHS).

Aryl hydrocarbon receptor (Homo sapiens), sequence (P35869 whole entry, looked up): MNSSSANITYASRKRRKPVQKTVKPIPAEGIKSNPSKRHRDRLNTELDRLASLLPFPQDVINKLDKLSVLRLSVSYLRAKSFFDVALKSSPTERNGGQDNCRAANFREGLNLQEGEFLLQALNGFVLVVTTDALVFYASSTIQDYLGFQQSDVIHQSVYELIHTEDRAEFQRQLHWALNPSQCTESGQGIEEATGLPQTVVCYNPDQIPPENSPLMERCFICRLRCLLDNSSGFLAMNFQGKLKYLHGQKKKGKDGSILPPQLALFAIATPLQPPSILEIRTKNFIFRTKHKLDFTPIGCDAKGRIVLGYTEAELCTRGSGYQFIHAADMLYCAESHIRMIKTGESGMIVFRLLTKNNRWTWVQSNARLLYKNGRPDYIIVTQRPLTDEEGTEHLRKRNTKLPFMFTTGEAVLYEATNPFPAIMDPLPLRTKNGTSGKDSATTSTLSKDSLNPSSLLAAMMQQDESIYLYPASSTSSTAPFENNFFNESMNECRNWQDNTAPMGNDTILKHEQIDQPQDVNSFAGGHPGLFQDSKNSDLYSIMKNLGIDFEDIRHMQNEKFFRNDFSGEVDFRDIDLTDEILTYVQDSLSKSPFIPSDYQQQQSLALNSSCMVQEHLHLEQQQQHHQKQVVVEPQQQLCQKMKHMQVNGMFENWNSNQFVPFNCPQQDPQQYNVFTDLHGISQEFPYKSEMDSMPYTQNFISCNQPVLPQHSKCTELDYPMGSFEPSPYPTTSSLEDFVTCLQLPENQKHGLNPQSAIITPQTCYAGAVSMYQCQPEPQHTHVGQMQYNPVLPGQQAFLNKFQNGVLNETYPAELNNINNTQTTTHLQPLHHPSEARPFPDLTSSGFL
Hepatocyte nuclear factor 3-beta (Homo sapiens), sequence (Q9Y261 whole entry, looked up): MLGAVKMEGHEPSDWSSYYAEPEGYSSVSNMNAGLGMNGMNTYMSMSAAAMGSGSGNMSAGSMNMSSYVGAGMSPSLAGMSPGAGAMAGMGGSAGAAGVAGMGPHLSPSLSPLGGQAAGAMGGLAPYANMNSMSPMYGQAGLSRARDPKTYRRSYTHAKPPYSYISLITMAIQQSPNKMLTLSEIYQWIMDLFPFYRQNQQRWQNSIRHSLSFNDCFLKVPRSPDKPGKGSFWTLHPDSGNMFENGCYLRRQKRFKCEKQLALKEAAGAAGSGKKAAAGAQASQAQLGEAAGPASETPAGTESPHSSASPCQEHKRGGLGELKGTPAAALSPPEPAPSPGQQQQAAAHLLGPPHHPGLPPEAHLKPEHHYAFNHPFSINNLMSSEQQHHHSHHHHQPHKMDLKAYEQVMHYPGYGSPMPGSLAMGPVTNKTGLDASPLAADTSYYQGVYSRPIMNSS
Transcription factor E2F1 (Homo sapiens), sequence (Q01094 whole entry, looked up): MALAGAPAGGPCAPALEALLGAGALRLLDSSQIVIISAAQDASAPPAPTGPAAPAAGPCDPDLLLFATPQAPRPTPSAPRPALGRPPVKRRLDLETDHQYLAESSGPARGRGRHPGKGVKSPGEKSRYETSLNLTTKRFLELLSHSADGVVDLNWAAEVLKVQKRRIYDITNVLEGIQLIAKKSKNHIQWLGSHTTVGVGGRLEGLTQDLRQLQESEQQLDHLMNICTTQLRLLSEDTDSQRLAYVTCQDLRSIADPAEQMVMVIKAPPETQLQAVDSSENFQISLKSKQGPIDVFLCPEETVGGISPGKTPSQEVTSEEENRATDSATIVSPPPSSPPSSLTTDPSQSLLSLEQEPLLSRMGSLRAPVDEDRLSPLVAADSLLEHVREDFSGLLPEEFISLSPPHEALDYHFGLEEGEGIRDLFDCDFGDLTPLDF
Retinoic acid receptor alpha (Homo sapiens), sequence (P10276 whole entry, looked up): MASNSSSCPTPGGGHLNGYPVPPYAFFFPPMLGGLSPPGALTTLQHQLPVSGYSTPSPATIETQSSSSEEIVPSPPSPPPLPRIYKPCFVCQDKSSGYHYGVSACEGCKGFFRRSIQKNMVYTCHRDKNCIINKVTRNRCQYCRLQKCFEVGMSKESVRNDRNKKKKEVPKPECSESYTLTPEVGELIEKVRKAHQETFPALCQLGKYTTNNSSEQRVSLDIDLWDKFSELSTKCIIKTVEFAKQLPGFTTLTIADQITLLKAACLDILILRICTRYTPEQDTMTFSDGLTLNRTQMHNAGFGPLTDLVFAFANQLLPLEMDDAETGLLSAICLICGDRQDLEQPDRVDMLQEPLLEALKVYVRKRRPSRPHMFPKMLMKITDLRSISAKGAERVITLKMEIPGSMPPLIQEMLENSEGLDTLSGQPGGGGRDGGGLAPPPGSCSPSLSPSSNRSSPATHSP

On to `Cc1c(Cl)cccc1[N+](=O)[O-]`, for which the call in experiment [1], in experiment [2], in experiment [3], in [4], in experiment [5] and in experiment [6] was inactive. The result in experiment [7], in experiment [8], in [9], in experiment [10], in experiment [11] and in [12] was inactive. Further, the compound was classed as inactive in experiment [13], in experiment [14], in experiment [15], in experiment [16], in experiment [17] and in [18].

Turning to `CC[N+](C)(CC)CC`, the result in experiment [1], in [2], in [3], in experiment [4], in experiment [5] and in experiment [6] was inactive. Also, the result in [8], in [9], in [10], in experiment [11], in experiment [12] and in experiment [13] was inactive. For the same compound, the outcome in experiment [14], in experiment [15], in experiment [16], in experiment [17] and in [18] was inactive.

For the compound `Cc1cc(S(=O)(=O)O)ccc1N=Nc1c(O)ccc2ccccc12`, the compound was classed as inactive in experiment [1], in [2], in [3], in experiment [5], in [6] and in experiment [7]. In addition, the compound was called inactive in [8], in [9], in experiment [10], in [11], in [12] and in experiment [13]. The result in experiment [14], in experiment [15], in [16], in experiment [17] and in experiment [18] was inactive. Moreover, the AC50 in [4] is 2.32 µM (active).

`COc1cc(CCC(C)=O)ccc1O`: the compound was classed as inactive in experiment [1], in [3], in [4], in [5], in [6] and in experiment [7]. Besides, the result in [8], in experiment [9], in experiment [10], in [11], in [12] and in [13] was inactive. In addition, the compound was classed as inactive in experiment [14], in experiment [15], in experiment [16], in experiment [17] and in experiment [18].

Turning to `CN(c1nccc(=O)[nH]1)C1CCN(c2nc3ccccc3n2Cc2ccc(F)cc2)CC1`, the call in experiment [1], in experiment [2], in experiment [3], in [4], in experiment [5] and in [6] was inactive. The outcome in experiment [7], in experiment [8], in [9], in experiment [10], in experiment [11] and in experiment [12] was inactive. The call in experiment [13], in experiment [19], in experiment [14], in experiment [15], in [16] and in [17] was inactive. The call in experiment [18] was inactive.

With `CCCCCCCCC=CCCCCCCCC1=NCCN1CCO`, the result in experiment [1], in [4], in [6], in experiment [7], in [8] and in experiment [11] was inactive. Further, the result in experiment [12], in experiment [13], in experiment [16], in [17] and in experiment [18] was inactive. Moreover, the AC50 in experiment [2] was 48.2 µM (active); in [3], 40.6 µM (active); in [5], 100 µM (active); in [9], 26.1 µM (active); in experiment [10] it was 26.7 µM (active); in experiment [14], 126 µM (active). The AC50 in experiment [15] was 25.7 µM (active).

For the compound `CCCCCCCC(=O)OCC(O)CO` (centres undefined), the outcome in experiment [1], in [2], in experiment [3], in experiment [4], in experiment [5] and in experiment [6] was inactive. For the same compound, the result in experiment [7], in experiment [8], in [9], in [10], in [11] and in [12] was inactive. Also, the compound was called inactive in [14], in experiment [15], in experiment [16], in experiment [17] and in experiment [18].

Broadly, the AC50 is the midpoint of the concentration-response curve, whichever way the signal moves.
